Several values for one entry are separate records, joined by “and”; a condition that tells them apart may be missing. Equal values may be shown once. Results filed as inconclusive are left out. Unmarked numbers belong to inactive results. Activity calls are given as the source filed them. The call rests on the fitted dose curve; in most records, active means well fitted inhibition curve with a large enough effect; inconclusive means small, poorly fitted or top-dose-only effect; inactive means flat fitted curve, though single readings scatter.
These compounds were tested against Galactokinase (Homo sapiens) (UniProt P51570) (assay: qHTS for Inhibitors of Human Galactokinase (GALK): Confirmation Assay for SAR round 4). Settings: recombinant GALK, ADP-Glo luminescence, 1 h; series mostly up to 57.5 µM; activity, negative = inhibition: at the top concentration.
Sequence of Galactokinase (Homo sapiens) (P51570 whole entry, looked up): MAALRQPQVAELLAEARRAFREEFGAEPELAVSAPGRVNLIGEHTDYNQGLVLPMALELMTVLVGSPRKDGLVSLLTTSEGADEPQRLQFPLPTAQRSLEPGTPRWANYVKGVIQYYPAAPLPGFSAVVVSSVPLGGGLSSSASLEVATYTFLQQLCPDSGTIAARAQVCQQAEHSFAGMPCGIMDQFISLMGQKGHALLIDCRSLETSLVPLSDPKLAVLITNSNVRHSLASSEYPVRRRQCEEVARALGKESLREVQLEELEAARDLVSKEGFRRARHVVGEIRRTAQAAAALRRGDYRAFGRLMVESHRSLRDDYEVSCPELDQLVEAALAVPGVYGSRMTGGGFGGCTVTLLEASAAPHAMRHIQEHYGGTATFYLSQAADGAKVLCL
Text: Inherited deficiency of galactose-1-phosphate uridyltransferase (GALT) can result in a potentially lethal disorder called Classic Galactosemia (OMIM 230400). Several lines of evidence indicate that an elevated level of galactose-1-phosphate (gal-1-p), the product of galactokinase (GALK), is a major, if not sole, pathogenic mechanism in patients with classic galactosemia. Therefore, finding inhibitors of GALK is a potential novel therapy for this inherent metabolic disease and is the long term goal of this project. Active compounds observed in the qHTS GALK assay (AID: 1868) were cherry picked and re-screened for validation. GALK (provided by Kent Lai) was assayed using ATP and D-(+)-Galactose (Sigma-Aldrich cat# G0750) as substrates. Promega ADP-Glo technology was used to detect the ADP product formed after the kinase reaction. Kinase reactions with and without GALK were used as negative and positive controls together with Protein Tyrosine Phosphatase CD45 inhibitor (EMD Bioscience cat# 540215) which is shown to inhibit GALK activity. Decrease in activity corresponds to inhibition of the enzyme, the desired outcome for this assay. NIH Molecular Libraries Probe Production Network [MLPCN] NIH Chemical Genomics Center [NCGC] Grant: R03 MH085689-01 PI Name: Kent Lai, University of Utah
Two uL/well of ATP-buffer solution (35 uM ATP, 20mM HEPES pH8.0, 5 mM MgCl2, 60 mM NaCl, 1 mM DTT, 0.01% BSA final concentration) was dispensed into 1536-well, assay plates (Greiner, solid white medium-binding plates) with Aurora Discovery BioRAPTR Flying Reagent Dispenser (FRD; Beckton-Dickenson). Compound and control solution (23 nL) was transferred to the assay plate using the Kalypsys 1536-pin tool apparatus. Half uL/well GALK-galactose solution (5 nM GALK, 100 uM galactose, 20 mM HEPES pH8.0, 5 mM MgCl2, 60 mM NaCl, 1 mM DTT, 0.01% BSA final concentration) was then added using the FRD yielding a total kinase reaction volume of 2.5 uL/ well. After 1 hour of room temperature incubation, 2.5 uL ADP-Glo reagent A was added and incubated for 15 min. Five micorliter of ADP-Glo reagent B was then added per well and incubated for additional 15 min at room temperature. Luminescence was detected with the ViewLux plate reader (Perkin Elmer, Waltham, MA) using a 1 sec exposure time and 2x binning.
With `CC1=C(C(=O)Nc2nc3ccccc3s2)C(c2[nH]ncc2Cl)N=C(Nc2nc3ccccc3o2)N1` (stereo not given) the “activity, negative = inhibition” value was -7.24%. With `O=C1CCCC2=C1C(c1[nH]ncc1Br)N=C(Nc1nc3ccccc3o1)N2` (stereo not given) the Potency was 15.3 µM (active). For `CC1=C(C(=O)Nc2nc3ccccc3s2)C2(CCCC2)N=C(Nc2nc3ccccc3o2)N1`, the “activity, negative = inhibition” value was -18.2%. With `CC1=C(C(=O)Nc2ccon2)C2(CCCC2)N=C(Nc2nc3ccccc3o2)N1` the Potency was 7.69 µM (active). `CC1=C(C(=O)Nc2noc3ccccc23)C(c2nn(C)cc2Cl)N=C(Nc2nc3ccccc3o2)N1` (stereo not given) was tested, and the “activity, negative = inhibition” value was -1.71%. In the case of `O=C1CCCC2=C1C(c1ccccc1I)N=C(Nc1nc3ccccc3o1)N2` (stereo not given), the Potency is reported as 3.06 µM (active). With `CC1=C(C(=O)Nc2noc3ccccc23)C2(CCCC2)N=C(Nc2nc3ccccc3o2)N1` the “activity, negative = inhibition” value was -1.57%. `CC1=C(C(=O)Nc2nncs2)C(c2[nH]ncc2Cl)N=C(Nc2nc3ccccc3o2)N1` (stereo not given) was tested, and the Potency was 7.69 µM (active). `CC(C)CN1CC2=C(C1=O)C(c1ccccc1Cl)N=C(Nc1nc3ccccc3o1)N2` (stereo not given) was tested, and the “activity, negative = inhibition” value was -14.9%. With `CC1=C(C(=O)Nc2ccc(Cl)cc2)C(c2ccccc2Br)N=C(Nc2nc3ccccc3o2)N1` (stereo not given) the “activity, negative = inhibition” value was -26.9%. `O=C1C2=C(CN1Cc1ccccc1)NC(Nc1nc3ccccc3o1)=NC2c1ccccc1Cl` (stereo not given) was tested, and the “activity, negative = inhibition” value was -0.242%. `CC1=C(C(=O)NC2CCCC2)C(c2[nH]ncc2Cl)N=C(Nc2nc3ccccc3o2)N1` (stereo not given) was tested, and the “activity, negative = inhibition” value was -11.9%. For `O=C1CCCC2=C1C(c1ccccc1Cl)N=C(Nc1nc3ccccc3o1)N2` (stereo not given), the Potency was 13.7 µM (active). In the case of `O=C1C2=C(CN1c1ccccc1)NC(Nc1nc3ccccc3o1)=NC2c1ccccc1Cl` (stereo not given), the “activity, negative = inhibition” value is reported as -7.05%. For `O=C1CCCC2=C1C(c1ccncc1Cl)N=C(Nc1nc3ccccc3o1)N2` (stereo not given), the Potency was 10.9 µM (active). With `O=C1CCCC2=C1C(c1[nH]ncc1Cl)N=C(Nc1nc3ccccc3o1)N2` (stereo not given) the Potency was 5.44 µM (active) and 6.85 µM (active). With `CNC(=O)C1=C(C)NC(Nc2nc3ccccc3o2)=NC12CCCC2` the “activity, negative = inhibition” value was -10.4%. For `CC1=C(C(=O)Nc2ccon2)C(c2ccccc2Br)N=C(Nc2nc3ccccc3o2)N1` (stereo not given), the Potency was 7.69 µM (active). With `O=C1CCCC2=C1C(c1ccccc1Br)N=C(Nc1nc3ccccc3o1)N2` (stereo not given) the Potency was 4.32 µM (active). `CC1=C(C(=O)Nc2nc3ccccc3s2)C(c2nn(C)cc2Cl)N=C(Nc2nc3ccccc3o2)N1` (stereo not given) was tested, and the “activity, negative = inhibition” value was -5.67%.

From PubChem BioAssay AID743373 (National Center for Advancing Translational Sciences (NCATS), 2014)
